Screening results (PubChem BioAssay)
A selection: hits, their analogues and other compounds. The true share with any hit is near 19%.
DT40 TDP1 CPT: qHTS for Inhibitors of human tyrosyl-DNA phosphodiesterase 1 (TDP1): qHTS in cells in presence of CPT. AID 686979, 2013. chicken DT40 Tdp1-/-;hTDP1 cells + 20 nM CPT, ATP luminescence, 48 h. Potency, µM (titrated, usually from 46.2 µM), inactives show top-dose activity change, negative = growth inhibition, hits mostly inhibitors. hit rate 12% among 420,000; further: potency means the concentration at half of the fitted maximal effect; nearly all actives have a fitted effect of over 55% in size
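Cell growth measured by CellTiter-Glo luminescence after a minimum 48 h, 37 C compound exposure with 20 nM CPT in Tdp1-knockout DT40 cells stably expressing hTDP1, seeded 400/well; qHTS titration format.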
ELG1 DNA repair: qHTS screen for small molecules that inhibit ELG1-dependent DNA repair in human embryonic kidney (HEK293T) cells expressing luciferase-tagged ELG1; HEK293T ELG1-luciferase reporter, luminescence, 16 h; DNA damage induced by 5-fluorouridine; Potency, µM (series often up to 46.1 µM), for the others: top-dose activity change, negative = inhibition, actives largely listed as inhibitors; hit rate 2.3% among 330,000; further: potency means the concentration at half of the fitted maximal effect; nearly all actives have a fitted effect of over 55% in size
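Reporter activity after DNA damage by 5-fluorouridine is monitored. Compound-treated cells incubate 16 hr at 37 °C, then ONE-Glo is added for 30 min before luminescence reading.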
HT1080NT lethal: qHTS for induction of synthetic lethality in tumor cells producing 2HG: qHTS for the HT-1080-NT fibrosarcoma cell line. HT-1080-NT fibrosarcoma viability, CellTiter-Glo ATP luminescence, 48 h. hit rate 1.6% among 360,000. Potency, µM (titrated, usually from 46.1 µM), for the others: at the highest dose activity, negative = less viability, most hits filed as cytotoxic. AID 686970, 2013;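 further: NT is the 2HG producing partner of a matched IDH1 knockdown line; potency means the concentration at half of the fitted maximal effect; 0% = DMSO-treated cells and -100% = media-only wells without cells; nearly all actives have a fitted effect of over 55% in size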
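Viability of the 2HG-overproducing fibrosarcoma line after 48 hours of compound exposure at 37 degrees C was determined by luminescence with CellTiter-Glo, and concentration-effect curves were then fitted and categorized.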
HT1080 IDH1KD tx: qHTS for induction of synthetic lethality in tumor cells producing 2HG: qHTS for the HT-1080-IDH1KD cell line | HT-1080 IDH1 knockdown viability, ATP luminescence, 48 h | Potency, µM (highest dose often 46.1 µM), without a hit: at the top dose activity, negative = toxicity, usual class: cytotoxic | hit rate 2% among 360,000 | AID 686971, 2013;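 further: potency means the concentration at half of the fitted maximal effect; 0% = DMSO wells and -100% = cell-free medium wells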
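Cytotoxicity counter-line: IDH1KD HT-1080, 48 h, CellTiter-Glo. Curves classed by r2, magnitude and activity.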
TDP1 cell noCPT: qHTS for Inhibitors of human tyrosyl-DNA phosphodiesterase 1 (TDP1): qHTS in cells in absence of CPT; AID 686978, 2013; DT40 Tdp1-/- hTDP1 cells, no CPT, ATP luminescence, 48 h; Potency, µM (titrated, usually from 46.2 µM), without a hit: at the top dose activity change, negative = growth inhibition, usual class: inhibitors; hit rate 15% among 420,000; further: potency means the concentration at half of the fitted maximal effect; nearly all actives have a fitted effect of over 55% in size
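A cellular qHTS used chicken DT40 cells lacking endogenous Tdp1 but carrying stably transfected human TDP1. Compounds were applied without camptothecin, and cell growth kinetics were judged by ATP-dependent luminescence after ≥48 hr.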
IL1B secr inh: qHTS for Inhibitors of Inflammasome Signaling: IL-1-beta AlphaLISA Primary Screen. THP-1 LPS/ATP IL-1B secretion, AlphaLISA, 16 h; hits give low values. activity change, % at 57.5 µM. hit rate 4.7% among 360,000; in the data active means activity change below about -50%; inconclusive means mostly about -30% to -49%
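Secreted IL-1B measured by AlphaLISA bead assay after 16 h compound exposure of THP-1 cells; compounds (final up to 57.5 uM) added 1 h before LPS (250 ng/mL) and ATP (1.25 mM) stimulation; lower signal means less secretion.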
An asterisk follows results filed as active; u = inconclusive; x = not tested or not shown; [ ] = dose if it differs, or a comment. Unless noted, the call rests on the fitted dose curve; in most records, active means well fitted curve in the direction sought with a large enough effect; inconclusive means small, poorly fitted or top-dose-only effect, or another doubt; inactive means no such curve, though single readings can be large; an effect the other way counts as inactive or inconclusive. Unless noted, on the % scale 0 is the no-effect control and ±100 the full control effect.

SMILES	DT40 TDP1 CPT	ELG1 DNA repair	HT1080NT lethal	HT1080 IDH1KD tx	TDP1 cell noCPT	IL1B secr inh
S=C(NCc1ccccc1)NC1CCCc2ccccc21 (stereo not drawn)	u	u	-24%	-7%	u	-57*
O=C1CCC[C@@H]2Cc3nc4ccc(O)cc4cc3[C@@H]3CCN1[C@H]23	10%	x	22%	11%	4%	5
CC(=O)Nc1ccc(NC(=O)c2cc3c(=O)n(Cc4cccnc4)ccc3nc2C)cc1	-5%	x	x	x	-20%	x
Cc1ccc2nc(N3C(=O)CNC3=S)sc2c1	15µM*	u	u	16µM*	u	x
CN(C)CC(C)(O)c1ccc2c(c1)CN(Cc1cn(C)c3ccccc13)CCO2 (stereo not drawn)	-7%[9.04 µM]	x	x	x	21µM*	x
Cc1c(-c2ccccc2)n(-c2ccc(Cl)cc2)c2nc3c(c(=O)n(C)c(=O)n3C)n12	2%	x	x	x	-6%	x
O=C(CSc1ccccc1F)NC(=O)NC1CCCC1	u	x	1%	10%	u	3
COc1cccc(OCC(=O)N2CCCc3ccccc32)c1	u	0%	20%	15%	-28%	-3
Nc1ccc(C#Cc2ccc3oc4ccccc4c(=O)c3c2)cc1	u	x	-21%	-24%	u	u
COc1ccccc1N1CCN(C(=O)C2c3ccccc3Oc3ccccc32)CC1	2.9µM*	u	4.1µM*	1.8µM*	2.9µM*	24
COc1ccccc1C1(O)C(=O)Nc2ccc(C)cc21 (stereo not drawn)	24%	18%	0%	3%	-11%	3
CCc1ccc(C(c2ccccc2)c2c[nH]c3ccc(C)cc23)s1 (stereo not drawn)	u	x	x	x	16µM*	x
CCCCc1ccc(NC(=O)COc2cccc3c(=O)n(C)ccc23)cc1	13µM*	x	x	x	18µM*	x
O=C(OCC1CCCO1)c1ccc2c(c1)N(Cc1ccc(F)cc1)C(=O)c1ccccc1S2(=O)=O (stereo not drawn)	-23%	x	x	x	-13%	x
CSc1ncccc1C(=O)Nc1ccncc1	17%	28%	9%	15%	1%	11
Cc1cccc(NC(=O)CSCC(=O)N(C)Cc2c(F)cccc2Cl)c1	u	0%	2%	-2%	13µM*	6
COc1ccc(NC(=O)CN(C)C(=O)c2ccc(N3CCCCC3)c([N+](=O)[O-])c2)cc1	u	-7%	-1%	-2%	15µM*	-2
Cc1ccc(-c2nc3ccc(C)cn3c2Cc2cccc(F)c2)cc1	u	x	u	u	u	-24
O=C(N/N=C/c1ccc([N+](=O)[O-])o1)c1cn(-c2ccccc2)nc1-c1ccccc1	u	u	-13%	-4%	6.5µM*	25
CCOC(=O)c1ccccc1NC(=O)Cn1cnc2c(cnn2C(C)(C)C)c1=O	u	-6%	11%	6%	26µM*	1
COc1ccc(CCC(C)NC(=O)Cc2ccc(OC)c(OC)c2)c(OC)c1 (stereo not drawn)	u	18µM*	2%	0%	18µM*	-1
Nc1cc(N)nc(SCC(=O)NC(=O)NC2CCCC2)n1	-5%	17%	8%	4%	-9%	10
COc1cccc(C(=O)NC2CCCc3ccccc32)c1OC (stereo not drawn)	u	0%	-12%	-7%	23µM*	32
CCOc1ccc(NC(=O)CN(C)C(=O)c2ccc(N3CCCCC3)c([N+](=O)[O-])c2)cc1OCC	u	-17%	4%	2%	u	-12
COc1ccc(OC)c(NC(=O)c2ccc3c(c2)C(=O)N(CC2CCCO2)C3=O)c1 (stereo not drawn)	1%	17%	12%	20%	-4%	0
SMILES	DT40 TDP1 CPT	ELG1 DNA repair	HT1080NT lethal	HT1080 IDH1KD tx	TDP1 cell noCPT	IL1B secr inh
CN(C)CC(O)COC(c1ccccc1)c1ccccc1 (stereo not drawn)	-9%	5%	-3%	0%	-11%	-19
C=CCn1c(NS(=O)(=O)c2ccccc2)c(S(=O)(=O)c2ccc(C)cc2)c2nc3ccccc3nc21	u	u	5%	17%	u	-84*
CCN1CCN(C(=O)c2ccc3c(c2)N(Cc2ccc(Cl)cc2)C(=O)c2ccccc2S3(=O)=O)CC1	u	x	x	x	23µM*	x
O=C(COC(=O)Cc1ccc(Br)cc1)Nc1ccc(Cl)cn1	0%	4%	5%	7%	-3%	8
COc1ccc(CCNC(=O)C2CCN(Cc3nc(-c4cccc(Cl)c4)oc3C)CC2)cc1OC	18µM*	u	-10%	-24%	21µM*	-3
COc1ccc(N2CCN(C(=O)c3ccc(CS(=O)Cc4ccc(C)cc4)o3)CC2)cc1 (stereo not drawn)	u	u	-7%	-11%	u	-3
CNc1nc(-c2ccccc2)nc(-c2ccccc2)c1C#N	u	x	-8%	20%	-6%	-2
Cc1ccc(N2C(=N)/C(=C3/Nc4ccccc4S3)C(c3ccccc3)C2=O)cc1 (stereo not drawn)	u	u	-1%	1%	4.6µM*	10
CC(C)(C)c1ccccc1NC(=O)Nc1nc(C(N)c2ccccc2Cl)cs1 (stereo not drawn)	u	x	u	u	u	25
COc1ccc(/C=C/C(=O)Nc2cccc(S(=O)(=O)N3CCOCC3)c2)cc1OC	u	21µM*	-1%	1%	16µM*	10
CCNC(=S)NNc1ccccc1	3.3µM*	24%	8.2µM*	6.5µM*	5.2µM*	-95*
CC(C)Oc1ccc(CNC(=O)c2ccc3nc(C(C)C)oc3c2)cc1	4%	x	x	x	u	x
O=C(NCCC1=CCCCC1)c1coc(=O)c(Br)c1	0.12µM*	-4%	7.3µM*	18µM*	0.37µM*	0
CC1=C(C(N)=O)C(c2cccc(C)c2)n2nc(-c3ccc(Cl)cc3)nc2N1 (stereo not drawn)	21µM*	x	x	x	u	x
O=C(Nc1nc2ccccc2n1CCOc1ccccc1)c1ccco1	15µM*	u	-17%	-25%	15µM*	-16
